Inconclusive results are not listed. Unless noted, calls follow the shape of the dose curve; as a rule, active = well fitted curve in either direction with a large enough effect (not every such curve was filed as active); inconclusive = small, poorly fitted or top-dose-only effect, or another doubt; inactive = flat fitted curve, though single readings scatter.
Tests used:
[1] = AP1 Signaling Pathway (AID 357); details: ME-180 AP-1-bla reporter, EGF-induced, beta-lactamase ratio, 5 h; at 17.2 µM (top of the series) unless noted;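 also: ME-180 reporter cells stimulated with EGF at its EC50 level; % is scaled to controls: 0 for no effect and ±100 for the full control effect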
In short: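 Cells are seeded overnight, exposed to compound titrations and an EC50 level of EGF for 5 hours at 37 °C, then loaded with CCF4 dye for 2.5 hours. Beta-lactamase activity under the AP-1 element is read as a blue/green ratio.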

[2] = NFAT Signaling Pathway (AID 444); details: Jurkat NFAT-bla M1, carbachol, beta-lactamase ratio, 5 h; at 17.2 µM (top of the series) unless noted;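 also: carbachol stimulus at about its EC50 of 1 µM final; % is scaled to controls: 0 for no effect and ±100 for the full control effect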
In short: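 Jurkat cells with NFAT-driven β-lactamase reporter and co-expressed M1 receptor, stimulated with carbachol (final 1 uM, ~EC50), compound titration, 5 h at 37 °C. CCF4 loaded 1 h at RT; 460/530 nm ratio gave %activity and AC50.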

[3] = Stat Signaling Pathway (AID 446); details: ME-180 (cervical carcinoma) SIE beta-lactamase reporter, IL-6 stimulated, 5 h; at 17.2 µM (top of the series) unless noted;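 also: ME-180 cervical cancer cells given 40 pM IL-6 alongside compound; SIE-controlled beta-lactamase reporter measured as 460/530 nm FRET emission ratio; % is scaled to controls: 0 for no effect and ±100 for the full control effect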
In short: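 Compound effects on IL-6-induced STAT reporter activity were measured in ME-180 cells. After overnight culture, cells were co-treated with 40 pM IL-6 for 5 hrs before beta-lactamase substrate loading at room temperature.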

[4] = target: Glucocorticoid receptor (Homo sapiens) (UniProt P04150); test: GR-GFP Redistribution (AID 450;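 active = compounds whose dose series gives a full or clear partial fitted curve of increased nuclear translocation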; also: potency is read from the fitted curve at half-maximal effect)
Sequence of Glucocorticoid receptor (Homo sapiens) (P04150 whole entry, looked up): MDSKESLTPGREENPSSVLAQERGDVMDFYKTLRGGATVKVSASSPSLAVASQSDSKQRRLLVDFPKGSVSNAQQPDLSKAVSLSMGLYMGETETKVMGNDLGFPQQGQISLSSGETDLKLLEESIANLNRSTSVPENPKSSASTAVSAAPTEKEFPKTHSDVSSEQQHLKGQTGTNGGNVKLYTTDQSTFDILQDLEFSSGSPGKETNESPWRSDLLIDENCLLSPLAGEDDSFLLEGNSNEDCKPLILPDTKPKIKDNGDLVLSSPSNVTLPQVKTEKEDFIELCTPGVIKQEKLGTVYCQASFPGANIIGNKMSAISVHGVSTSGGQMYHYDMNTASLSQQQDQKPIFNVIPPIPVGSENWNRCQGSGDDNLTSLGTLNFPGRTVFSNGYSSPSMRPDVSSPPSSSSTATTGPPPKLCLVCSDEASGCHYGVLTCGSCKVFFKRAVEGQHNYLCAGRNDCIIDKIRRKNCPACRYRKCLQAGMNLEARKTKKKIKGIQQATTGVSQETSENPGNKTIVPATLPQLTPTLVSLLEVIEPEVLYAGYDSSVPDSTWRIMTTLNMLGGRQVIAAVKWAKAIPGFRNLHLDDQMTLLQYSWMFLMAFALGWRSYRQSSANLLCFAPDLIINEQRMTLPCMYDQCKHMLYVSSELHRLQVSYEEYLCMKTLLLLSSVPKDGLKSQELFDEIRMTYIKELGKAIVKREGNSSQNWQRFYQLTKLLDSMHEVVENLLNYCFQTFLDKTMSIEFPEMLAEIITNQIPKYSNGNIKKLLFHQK

COc1ccc(-c2nn3c(-c4ccccn4)nnc3s2)cc1OC
inactive: activity change, negative = inhibition [1] -16.2% | activity change, negative = inhibition [2] -21.8% | activity, negative = inhibition [3] -2.76% | Potency [4] > 20.6 µM

CCCc1nc2n[nH]c(N)c2c2c1COC(C)(C)C2
inactive: activity change, negative = inhibition [1] 2.75% | activity change, negative = inhibition [2] -0.018% | activity, negative = inhibition [3] 2.38% | Potency [4] > 20.6 µM

CCN(CC)S(=O)(=O)c1cccc2c(N(C)C)cccc12
inactive: activity change, negative = inhibition [1] -13.4% | activity change, negative = inhibition [2] -17.2% | activity, negative = inhibition [3] 19% | Potency [4] > 20.6 µM

O=C1[C@@H]2[C@H](C(=O)N1n1cnnc1)[C@H]1C=C[C@@H]2C1
inactive: activity change, negative = inhibition [1] -2.82% | activity change, negative = inhibition [2] 1.6% | activity, negative = inhibition [3] 3.44% | Potency [4] > 20.6 µM

Clc1ccc(-n2ncc3c(NCc4ccco4)ncnc32)cc1
inactive: activity change, negative = inhibition [1] -19.6% | activity change, negative = inhibition [2] 1.57% | activity, negative = inhibition [3] -20.9% | Potency [4] > 20.6 µM

CCOC(=O)C1=C(C)NC(=O)C1CC(=O)Nc1ccccc1 (configuration not stated)
inactive: activity change, negative = inhibition [1] -1.66% | activity change, negative = inhibition [2] 25.9% | activity, negative = inhibition [3] 3.03% | Potency [4] > 20.6 µM

Cc1cc(OCC(=O)Nc2ccc3oc(-c4ccncc4)nc3c2)ccc1Cl
inactive: activity change, negative = inhibition [1] -4.67% | activity change, negative = inhibition [2] 16.6% | activity, negative = inhibition [3] 3.21% | Potency [4] > 20.6 µM

O=C1NC(c2cccs2)Nc2ccccc21 (configuration not stated)
inactive: activity change, negative = inhibition [1] -27% | activity change, negative = inhibition [2] -4.93% | activity, negative = inhibition [3] -4.53% | Potency [4] > 20.6 µM

Cc1nc(N2CCOCC2)c(C#N)c2c1COC(C)(C)C2
inactive: activity change, negative = inhibition [1] 0.635% | activity change, negative = inhibition [2] 2.49% | activity, negative = inhibition [3] 7.32% | Potency [4] > 20.6 µM

CCOc1ccc(Cc2nc(N)nc(N)n2)cc1
inactive: activity change, negative = inhibition [1] -3.76% | activity change, negative = inhibition [2] 6.51% | activity, negative = inhibition [3] 8.67% | Potency [4] > 20.6 µM

CSc1nc(C)c2c(c1C#N)CCCC2
inactive: activity change, negative = inhibition [1] -16.1% | activity change, negative = inhibition [2] -18.1% | activity, negative = inhibition [3] 16.1% | Potency [4] > 20.6 µM

Cc1nnc(SCC(=O)N2CCC(C(N)=O)CC2)s1
inactive: activity change, negative = inhibition [1] 4.41% | activity change, negative = inhibition [2] 5.46% | activity, negative = inhibition [3] 7.13% | Potency [4] > 20.6 µM

CCN(CC)CCCN1C(=O)C(O)=C(C(=O)c2ccc(C)o2)C1c1ccc(C)o1 (configuration not stated)
inactive: activity change, negative = inhibition [1] 5.4% | activity change, negative = inhibition [2] -12.9% | activity, negative = inhibition [3] 9.39% | Potency [4] > 20.6 µM

Cn1c(=O)n(CCC(=O)O)c2ccccc21
inactive: activity change, negative = inhibition [1] 11.6% | activity change, negative = inhibition [2] 2% | activity, negative = inhibition [3] 2.26% | Potency [4] > 20.6 µM

COC(=O)c1c(-n2cnnn2)sc(C)c1C
inactive: activity change, negative = inhibition [1] -20.5% | activity change, negative = inhibition [2] 2.79% | activity, negative = inhibition [3] 6.13% | Potency [4] > 20.6 µM

CCOC(=O)C1CSc2[nH]c(=O)sc2C1c1ccccc1 (configuration not stated)
inactive: activity change, negative = inhibition [1] 0.248% | activity change, negative = inhibition [2] -1.24% | activity, negative = inhibition [3] -1.01% | Potency [4] > 20.6 µM

COc1ccc2c(c1)C1(C)CC(C)(C)N2C(=O)N1c1ccccc1 (configuration not stated)
inactive: activity change, negative = inhibition [1] -24.6% | activity change, negative = inhibition [2] 24.8% | activity, negative = inhibition [3] -17.2% | Potency [4] > 20.6 µM

Cn1c(=O)c2c(nc(Br)n2CCSc2ncccn2)n(C)c1=O
inactive: activity change, negative = inhibition [1] 10.3% | activity change, negative = inhibition [2] 8.82% | activity, negative = inhibition [3] -0.734% | Potency [4] > 20.6 µM

Source: PubChem BioAssay (NCATS)
